Screening data (PubChem)
Most compounds without a hit are left out; they make up all but 1.2% or so of the library.
GSH fluor: compound fluoresces at 488/530 nm on GSH beads; GSH beads flow cytometry, compound fluorescence 488/530 nm; hits give high values; fluorescence (KMESF) at 10 µM; actives 0.25% (n = 190,000); in the data active = fluorescence above about 89;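 note: glutathione beads carrying GST-tagged Bcl family fusion proteins plus one bare bead set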
Avidin bead fluor: compound fluoresces at 488/530 nm on avidin beads | compound fluorescence 488/530 nm, flow cytometry; hits give high values | fluorescence (KMESF) at 10 µM | actives 0.38% (n = 220,000) | AID 1775; in the data active = fluorescence above about 47
RGS4-Gao reg: human RGS4-Galphao interaction regulation. P09471. Multiplexed bead flow cytometry, RGS4-Galphao binding; actives lie on both sides. binding response (% of control), % at 10 µM. actives 0.33% (n = 220,000). AID 1415; in the data active = binding response below about 49% or above about 150%; inactive = in between;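 note: fluorescent Galphao activated with aluminum fluoride binding bead-coupled RGS4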
Target sequence (P09471 whole entry, looked up): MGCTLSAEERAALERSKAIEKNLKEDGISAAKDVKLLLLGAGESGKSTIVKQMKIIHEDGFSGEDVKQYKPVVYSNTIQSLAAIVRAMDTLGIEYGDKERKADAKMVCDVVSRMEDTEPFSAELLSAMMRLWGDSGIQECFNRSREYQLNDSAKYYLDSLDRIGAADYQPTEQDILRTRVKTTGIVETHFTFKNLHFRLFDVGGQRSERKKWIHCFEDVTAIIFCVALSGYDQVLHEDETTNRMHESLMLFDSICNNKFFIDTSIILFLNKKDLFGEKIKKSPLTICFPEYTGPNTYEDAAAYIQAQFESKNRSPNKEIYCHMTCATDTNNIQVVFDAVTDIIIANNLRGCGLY
RGS8-Gao reg: human RGS8-Galphao interaction regulation. AID 1423. response (percent of control binding), % at 10 µM. multiplexed bead flow cytometry, RGS8-Galphao binding; actives lie on both sides. actives 0.34% (n = 220,000). P09471; in the data active = response below about 60% or above about 140%; inactive = in between;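 note: Galphao activated as the GDP aluminium fluoride complex binding bead-coupled RGS8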
RGS16-Gao HTS: regulators of human RGS16-Galphao interaction; actives 0.38% (n = 220,000); binding response (% of control), % at 10 µM; bead-based flow cytometry RGS16-Galphao binding, fluorescence; actives lie on both sides;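 note: Galphao activated by GDP with aluminum fluoride before binding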
Target sequence (O15492 whole entry, looked up): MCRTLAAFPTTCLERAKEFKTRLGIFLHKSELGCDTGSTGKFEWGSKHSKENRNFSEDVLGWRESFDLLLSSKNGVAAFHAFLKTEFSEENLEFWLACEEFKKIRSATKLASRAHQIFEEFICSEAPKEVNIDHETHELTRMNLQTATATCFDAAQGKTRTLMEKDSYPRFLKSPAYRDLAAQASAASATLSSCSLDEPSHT
Target sequence (P09471 whole entry, looked up): as the sequence (P09471 whole entry, looked up) above
RGS7-Gao reg: modulates binding of RGS7 to human Galphao; P09471; Multiplexed bead flow cytometry; actives lie on both sides; binding response (% of control), % at 10 µM; actives 0.35% (n = 220,000); AID 1439; in the data active = binding response below about 49% or above about 150%; inconclusive = no clear call, values can overlap the other calls; inactive = in between;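 note: fluorescent Galphao held in activated GDP-AlF4 state binding bead-coupled RGS7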
RGS-Gao: RGS4-Galphao interaction regulator (human). shares compounds with RGS16-Gao HTS. multiplexed bead flow cytometry, RGS–Galpha-o binding. RGS4–Galpha-o binding response, % at 10 µM. actives 99% (n = 1,600);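 note: fluorescently labeled Galpha-o bound to GDP with aluminium fluoride binding biotinylated RGS beads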
Biotin-avidin: interferes with biotinylated probe binding to avidin beads; shares compounds with RGS16-Gao HTS; streptavidin beads, fluorescein-biotin binding, flow cytometry; inhibition, % at 10 µM; 1,700 tested, under 10 active;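 active = inhibition above 50%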;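 note: median green fluorescence of gated singlet beads compared with DMSO control wells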
RGS8-Gao single: confirmation of regulators of human RGS8-Galphao interaction. shares compounds with RGS16-Gao HTS. bead-based flow cytometry RGS8-Galphao binding, fluorescence; actives lie on both sides. binding response (% of control), % at 10 µM. actives 3% (n = 1,700); in the data active = binding response below about 72% or above about 130%; inactive = in between;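 note: Galphao activated as GDP AlF4 complex before binding bead RGS8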
RGS7-Gao single: confirmation of regulators of human RGS7-Galphao interaction | response (percent of control binding), % at 10 µM | actives 7.8% (n = 1,700) | AID 1837 | shares compounds with RGS16-Gao HTS | bead-based flow cytometry RGS7-Galphao binding; actives lie on both sides; in the data active = response below about 75% or above about 130%; inactive = in between;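 note: fluorescent Galphao activated with GDP and aluminum fluoride binding bead-coupled RGS7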
RGS16-Gao conf: confirmation of regulators of human RGS16-Galphao interaction; shares compounds with RGS16-Gao HTS; actives 4% (n = 1,700); AID 1838; bead-based flow cytometry, RGS16-Galphao binding; actives lie on both sides; response (% of control binding), % at 10 µM; in the data active = response below about 74% or above about 130%; inactive = in between;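 note: Galphao activated as the GDP aluminium fluoride complex binding bead-coupled RGS16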
RGS4-Gao confirm: RGS4-Galphao interaction regulation, single point confirmation; shares compounds with RGS16-Gao HTS; actives 4% (n = 1,700); binding response (% of control), % at 10 µM; RGS4-Galphao binding, multiplexed bead flow cytometry; actives lie on both sides; in the data active = binding response below about 74% or above about 130%; inactive = in between
RGS19-Gao conf: confirmation of regulators of human RGS19-Galphao interaction. shares compounds with RGS16-Gao HTS. bead-based flow cytometry RGS19-Galphao binding; actives lie on both sides. response (percent of control binding), % at 10 µM. actives 5% (n = 1,700). AID 1841; in the data active = response below about 50% or above about 160%; inactive = in between
A number is an active result; 0 = inactive; ? = inconclusive; - = no result given; [ ] = another dose, or the depositor's remark. Unless noted, the rule behind the calls is not given here.

SMILES	GSH fluor	Avidin bead fluor	RGS4-Gao reg	RGS8-Gao reg	RGS16-Gao HTS	RGS7-Gao reg	RGS-Gao	Biotin-avidin	RGS8-Gao single	RGS7-Gao single	RGS16-Gao conf	RGS4-Gao confirm	RGS19-Gao conf
Nc1c(Cl)cc(Cl)cc1C(=O)OCC(=O)N1CCCC1	0	0	11	14	4.0	9.7	-	0	0	0	0	0	0
COc1cccc(OC)c1C(=O)NC(=S)Nc1ccc2oc(=O)ccc2c1	0	0	0	0	0	0	-	-	-	-	-	-	-
CC1CCc2nc(NC(=O)CN3CCN(c4ccccc4)CC3)sc2C1 (stereo not given)	0	0	0	0	0	0	-	-	-	-	-	-	-
CCc1nccn1S(=O)(=O)c1cc(OC)c(Cl)cc1OC	0	0	-222	12	0	-76	-	0	0	75	0	0	0
c1cc2c(cc1OCCNC1CCCC1)CCC2	0	0	0	0	0	?	-	-	-	-	-	-	-
COc1ccc(C(=O)N2CCC(C(=O)c3c(C)cc(C)cc3C)CC2)cc1	-	0	0	0	0	?	-	-	-	-	-	-	-
CSC(=S)N(C)C1CCS(=O)(=O)C1 (stereo not given)	0	0	0	0	25	0	87	0	0	0	0	0	0
CCn1c(SCC(=O)Nc2ccccc2)nnc1C1CCCCC1	0	0	0	0	0	0	-	-	-	-	-	-	-
CC1(C)CC(=O)C(C=NCCN2CCN(C(=O)CCl)CC2)=C(O)C1	-	0	0	0	0	?	-	-	-	-	-	-	-
CS(=O)(=O)N1CCc2cc(S(=O)(=O)NCCNS(=O)(=O)c3ccc4c(c3)CCN4S(C)(=O)=O)ccc21	0	0	0	0	0	0	-	-	-	-	-	-	-
CCN(CC)S(=O)(=O)c1ccc(Cl)nc1	0	0	0	0	0	0	-	-	-	-	-	-	-
Oc1[nH]c2ccccc2c1N=Nc1ccccc1	-	0	0	0	0	?	-	-	-	-	-	-	-
NC(N)=NC(N)=Nc1ccc2ccccc2c1	0	0	0	0	0	0	-	-	-	-	-	-	-
CCOC(=O)C1CCN(S(=O)(=O)Cc2ccc(Cl)cc2)CC1	0	-	170[activator]	-	-	164[activator]	-	0	0	61	0	0	0
Cc1ccc(C)c(NC(=O)CSc2nnc(-c3ccccc3)n2N)c1	0	0	0	141.4[activator]	0	0	119.4	0	0	0	0	0	0
O=C(c1cccs1)N1CCc2ccccc21	0	0	154[activator]	0	0	153[activator]	-	0	0	0	0	0	0
COc1ccc(N2CCN(C(=O)c3cccn4c(=O)c5ccccc5nc34)CC2)cc1	0	0	0	0	0	0	-	-	-	-	-	-	-
COc1cccc(Cn2c(C3CC3)nc3ccc(NC(=O)c4ccco4)cc3c2=O)c1	0	603	0	0	0	579[activator]	77	0	0	0	0	0	0
O=c1c2ccccc2sn1-c1cc(S(=O)(=O)N2CCOCC2)ccc1N1CCOCC1	0	0	0	48	0.6	0	99	-	-	-	-	-	-
CC1CCN(c2nnc(N3CCC(C)CC3)c3ccccc23)CC1	0	0	20	18	11	12	-	0	0	0	0	0	0
CC(C)CSc1ccc(S(=O)(=O)NCC(=O)O)cc1[N+](=O)[O-]	0	169	0	0	0	278[activator]	125	0	0	0	0	0	0
O=C(N/N=C/c1cccc(Cl)c1)c1c(O)c2c([nH]c1=O)CCCC2	-	0	0	0	0	?	-	-	-	-	-	-	-
CCOCCCNC(C(=O)Nc1ccc(OC)c(Cl)c1)c1ccccc1 (stereo not given)	0	0	0	0	0	?	-	-	-	-	-	-	-
Cc1ccccc1NC(=O)N(CCc1nc2ccccc2[nH]1)Cc1ccccc1	0	0	0	0	0	0	-	-	-	-	-	-	-
CCC(=O)N1CCN(c2ccc(Cl)cc2NC(=O)c2ccc3c(c2)OCCO3)CC1	0	0	0.4	6.1	-0.4	2.0	-	0	0	0	0	0	0
SMILES	GSH fluor	Avidin bead fluor	RGS4-Gao reg	RGS8-Gao reg	RGS16-Gao HTS	RGS7-Gao reg	RGS-Gao	Biotin-avidin	RGS8-Gao single	RGS7-Gao single	RGS16-Gao conf	RGS4-Gao confirm	RGS19-Gao conf
Cn1c(=O)cc(SCC(=O)N2CCCC2)c2ccccc21	0	0	0	0	0	0	-	-	-	-	-	-	-
Cc1ccc([N+](=O)[O-])cc1NC(=O)/C=C/C(=O)O	-	0	0	0	0	?	-	-	-	-	-	-	-
CC(C)(C)c1ccc(NC(=O)COC(=O)C2=COCCO2)cc1	0	0	0	0	-183	0	117	0	0	60	0	73	0
COc1ccc(CNc2nc3ccccc3n2C)c(O)c1	-	0	0	0	0	?	-	-	-	-	-	-	-
COCCN(C(=S)Nc1ccc(C)cc1C)C(C)c1ccco1 (stereo not given)	0	0	160.2[activator]	164.3[activator]	0	0	-	0	0	0	0	0	0
COC(=O)c1sccc1NC(=O)c1ccc(OC)cc1OC	0	0	0	0	0	0	-	-	-	-	-	-	-
O=C(Nc1ccccc1F)C1CCN(C(=O)Cc2ccccc2)CC1	0	0	0	0	0	0	-	-	-	-	-	-	-
Cc1noc(C)c1S(=O)(=O)NC1CCN(Cc2ccccc2)CC1	0	0	0	0	183[activator]	0	108	-	-	-	-	-	-
COc1ccc(N2C(=O)CCC(C(=O)O)C2c2ccccc2OC)cc1 (stereo not given)	-	0	0	0	0	?	-	-	-	-	-	-	-
CCc1ccc(CCC(=O)Nc2nnc(C)s2)o1	0	0	0	0	0	0	-	-	-	-	-	-	-
C/C=C(\C)C(=O)NCCN1C2=NC[C@H](Cc3ccccc3)N2C[C@H]1Cc1ccc(O)cc1	0	0	34	24	19	20	-	0	0	0	0	0	0
CCC(C)(C)c1nnc(NC(=O)c2cccc([N+](=O)[O-])c2)s1	0	0	0	0	20	0	89	0	0	0	0	0	0
